“And” between values parts separate entries of the source, which are not always exact repeats. Identical values can stand only once. Counter-ions that a name gives are not always drawn. ± gives the standard deviation of the averaged measurements. In all, about 1,800 compounds were measured (“GFP- (p16Ink4a-) cell count relative to negative-control wells”: median about 0.99, lowest 2% from about 0.5 on). The list comes from a sample in which the lowest values are over-represented; it also holds similar structures and randomly drawn compounds.

The assay deals with mouse p16Ink4a+/- lung fibroblasts (INKBRITE, bleomycin-injured). As to the kind of experiment: GFP- (p16Ink4a-) cell count relative to negative-control wells (fold of vehicle); higher = more p16Ink4a- cells surviving. The conditions noted are these: 1 µM; 3 days.
For the molecule `CN1CCCC(n2nc(Cc3ccc(Cl)cc3)c3ccccc3c2=O)CC1` (centres undefined) [Azelastine, Azelastine Hydrochloride], the GFP- amounted to 1.

Turning to `CCCCN1CCCCC1C(=O)Nc1c(C)cccc1C` (centres undefined) [Bupivacaine], the GFP- came to 1.13. As to `CC(C)(C)Cn1c(N)nc2ccc(-c3[nH]c(C(C)(C)C)nc3-c3ccc(F)cc3)nc21`, the GFP- came to 0.974. To `CCN(CC)C(=S)SSC(=S)N(CC)CC` [Disulfiram] belongs 0.453; to `COc1ccc(C[C@H](NC(=O)[C@H](C)NC(=O)CN2CCOCC2)C(=O)N[C@@H](Cc2ccccc2)C(=O)[C@]2(C)CO2)cc1`, 0.791. To `NS(=O)(=O)c1cc2c(cc1Cl)NCNS2(=O)=O` [Hydrochlorothiazide] belongs 1.06.

For the molecule `N=C(N)Nc1ccc(C(=O)Oc2ccc3cc(C(=N)N)ccc3c2)cc1` [Nafamostat], the GFP- stood at 1.16. In turn, `C=CCc1ccc(O)c(-c2cc(CC=C)ccc2O)c1` [Magnolol] had a GFP- of 0.993. For `COC(=O)[C@H]1[C@H]2C[C@@H]3c4[nH]c5cc(OC)ccc5c4CCN3C[C@H]2C[C@@H](OC(=O)c2cc(OC)c(OC)c(OC)c2)[C@@H]1OC` [Reserpine] the value was 0.806; for `Cc1c(OCC(F)(F)F)ccnc1C[S@@](=O)c1nc2ccccc2[nH]1` [Dexlansoprazole], 0.956; for `Cc1[nH]c2ccccc2c1CCNC(=O)c1cccs1` [N-[2-(2-methyl-1H-indol-3-yl)ethyl]thiophene-2-carboxamide], 1.11. With `C[N+](C)(C)CC(O)CC(=O)O` (stereo not drawn) [Carnitine Hydrochloride, Carnitine (dl) Hydrochloride], the GFP- was 1.1. To `O=C(/C=C/c1ccc(CN(CCO)CCc2c[nH]c3ccccc23)cc1)NO` [Dacinostat] belongs 0.556 ± 0.066; to `CCOc1ccc(Cc2cc([C@@H]3O[C@H](CO)[C@@H](O)[C@H](O)[C@H]3O)ccc2Cl)cc1` [Dapagliflozin], 1.12. For `Cc1[nH]c2ccccc2c1CCNCc1ccc(/C=C/C(=O)NO)cc1` [Panobinostat] the value was 0.50294 ± 0.0002; for `CC1(C)CCC(c2ccc(Cl)cc2)=C(CN2CCN(c3ccc(C(=O)NS(=O)(=O)c4ccc(N[C@H](CCN5CCOCC5)CSc5ccccc5)c(S(=O)(=O)C(F)(F)F)c4)cc3)CC2)C1` [Navitoclax], 0.944. In turn, `C#C[C@]1(O)CC[C@H]2[C@@H]3CCc4cc(OC)ccc4[C@H]3CC[C@@]21C` [Mestranol] displayed a GFP- of 1.15.

In turn, `CO[C@H]1C(=O)[C@]2(C)[C@@H](OC)C[C@H]3OC[C@@]3(OC(C)=O)[C@H]2[C@H](OC(=O)c2ccccc2)[C@]2(O)C[C@H](OC(=O)[C@H](O)[C@@H](NC(=O)OC(C)(C)C)c3ccccc3)C(C)=C1C2(C)C` [Cabazitaxel] returned a GFP- of 0.558. For `COc1cc2nccc(Oc3ccc(NC(=O)Nc4ccc(F)cc4F)c(F)c3)c2cc1OC` the value was 0.466; for `Clc1ccc(Nc2nnc(Cc3ccncc3)c3ccccc23)cc1` [Vatalanib], 0.918.

Take `CNCC[C@@H](Oc1ccccc1C)c1ccccc1` [Atomoxetine]: the GFP- was 1.04.

`OC[C@@H](O)CN1CCN(c2ccccc2)CC1` [Levodropropizine] had a GFP- of 1.05.

In turn, `C[C@@]1(C(=O)Nc2ccc(F)nc2)CCCN1c1nc(Nc2cc(C3CC3)[nH]n2)c2cccn2n1` had a GFP- of 0.776. Regarding `CNC(=O)[C@H](Cc1ccccc1)NC(=O)[C@H](CC(C)C)[C@H](CSc1cccs1)C(=O)NO` [Batimastat], the GFP- was 1.08.

`C[C@H]1C[C@@H]2[C@H]([C@@H](O)C[C@@]3(C)[C@H]2CC[C@]3(O)C(=O)CO)[C@@]2(C)C=CC(=O)C=C12` [Methylprednisolone]: the GFP- is 0.847.

On to `CCOc1ccn(-c2ccc(F)cc2)c(=O)c1C(=O)Nc1ccc(Oc2ccnc(N)c2Cl)c(F)c1`, for which the GFP- is 0.736. To `CCCC(C)NC(=O)c1ccc(Cl)c(Cl)c1` (centres undefined) belongs 1.14. `C=C1CC[C@H](O)C/C1=C/C=C1\CCC[C@]2(C)[C@@H]([C@H](C)CCCC(C)(C)O)CC[C@@H]12` [Calcidiol] gave a GFP- of 1.2. `CC1CCN(CC[C@H]2CCCN2S(=O)(=O)c2cccc(O)c2)CC1`: the GFP- was 0.862. As to `CC(=O)[C@]1(O)Cc2c(O)c3c(c(O)c2[C@@H](O[C@H]2C[C@H](N)[C@H](O)[C@H](C)O2)C1)C(=O)c1ccccc1C3=O` [Idarubicin, Idarubicin Hydrochloride], the GFP- was 0.224. `O=C1c2c(O)ccc(O)c2C(=O)c2c(NCCNCCO)ccc(NCCNCCO)c21` [Mitoxantrone] displayed a GFP- of 0.503. As for `CCOC(=O)[C@H](CCc1ccccc1)N[C@@H](C)C(=O)N1Cc2cc(OC)c(OC)cc2C[C@H]1C(=O)O` [Moexipril], the GFP- amounted to 0.982. For `COc1cc(-c2cc3ccccc3[nH]2)[nH]c1/C=C1\N=C(C)C=C1C` [Obatoclax Mesylate] the value was 0.249; for `C[C@]12C=CC(=O)C=C1CC[C@H]1[C@@H]3C[C@@H](O)[C@](O)(C(=O)CO)[C@@]3(C)C[C@H](O)[C@@]12F` [Triamcinolone], 0.986.

Molecule `CCn1cc(C(=O)O)c(=O)c2ccc(C)nc21` [Nalidixic Acid] yielded a GFP- of 0.895. For `CC(C)(C)c1nc(-c2cccc(NS(=O)(=O)c3c(F)cccc3F)c2F)c(-c2ccnc(N)n2)s1` [Dabrafenib] the value was 0.448. For `CCO/C(O)=C1\C(C)=NC(C)=C(C(=O)OC)C1c1cccc([N+](=O)[O-])c1` (centres undefined) [Nitrendipine] the value was 1.18; for `Nc1ccc(S(=O)(=O)Nc2ccccn2)cc1` [Sulfapyridine], 0.965. For `C#Cc1cccc(Nc2ncnc3cc(OCCOC)c(OCCOC)cc23)c1` [Erlotinib] the value was 0.287; for `CCN1CCN(Cc2ccc(Nc3ncc(F)c(-c4cc(F)c5nc(C)n(C(C)C)c5c4)n3)nc2)CC1`, 0.983; for `CCC[C@@H]1C[C@@H](C(=O)N[C@H](C(C)Cl)[C@H]2O[C@H](SC)[C@H](O)[C@@H](O)[C@H]2O)N(C)C1` (some centres undefined) [Clindamycin HCl], 0.865 and 1.15. For the molecule `COc1c2ccoc2cc2oc(=O)ccc12` [Bergapten], the GFP- is 1.08. As to `COc1ccc(-c2ccc3cc(C(=O)O)ccc3c2)cc1C12CC3CC(CC(C3)C1)C2` [Adapalene], the GFP- worked out at 1.05.

Regarding `CCOC(=O)c1c(CSc2ccccc2)n(C)c2cc(Br)c(O)c(CN(C)C)c12` [Arbidol HCl], the GFP- was found to be 0.933. For `Cc1c(C(=O)NN2CCCCC2)nn(-c2ccc(Cl)cc2Cl)c1-c1ccc(I)cc1` the value was 1.06. Turning to `CC1(C)SC2C(NC(=O)[C@H](NC(=O)N3CCNC3=O)c3ccccc3)C(=O)N2C1C(=O)O` (some centres undefined) [Azlocillin sodium salt], the GFP- worked out at 0.956. For the molecule `Nc1nc(N)c(N=O)c(OCC2CCCCC2)n1`, the GFP- is 1.07. To `Cn1cnc(N)c2ncnc1-2` [3-Methyladenine] belongs 0.988; to `Cn1cc(-c2cnn3c(N)c(Br)c([C@@H]4CCCNC4)nc23)cn1`, 0.988; to `C[C@@H](CN1CC(=O)NC(=O)C1)N1CC(=O)NC(=O)C1` [Dexrazoxane], 0.899. For `O=C(Nc1ccccc1-c1cn2c(CN3CCNCC3)csc2n1)c1cnc2ccccc2n1`, the GFP- was 0.752 and 0.432. For the molecule `CC(=O)O[C@]1(C(C)=O)CC[C@H]2[C@@H]3C[C@H](C)C4=CC(=O)C=C[C@]4(C)[C@@]3(F)[C@@H](O)C[C@@]21C` [Fluorometholone Acetate], the GFP- was 1.14. For `CC[C@H]1OC(=O)[C@H](C)[C@@H](O[C@H]2C[C@@](C)(OC)[C@@H](O)[C@H](C)O2)[C@H](C)[C@@H](O[C@@H]2O[C@H](C)C[C@H](N(C)C)[C@H]2O)[C@](C)(O)C[C@@H](C)/C(=N/OCOCCOC)[C@H](C)[C@@H](O)[C@]1(C)O` [Roxithromycin] the value was 0.988; for `CC1=NC(N)=C(C(=O)OC2CN(C(c3ccccc3)c3ccccc3)C2)C(c2cccc([N+](=O)[O-])c2)/C1=C(/O)OC(C)C` (stereo not drawn) [Azelnidipine], 1.11. As to `COC(=O)C1=C(C#N)N=C(C)/C(=C(\O)OC(C)C)C1c1cccc([N+](=O)[O-])c1` (centres undefined) [Nilvadipine], the GFP- was found to be 0.683. For `Nc1ccccc1NC(=O)c1ccc(CNc2nccc(-c3cccnc3)n2)cc1` [Mocetinostat] the value was 0.436 ± 0.22; for `C=CC(=O)Nc1ccc2ncnc(Nc3cccc(Br)c3)c2c1`, 0.994. For `NCC(=O)Nc1ccc(-n2nc(C(F)(F)F)cc2-c2ccc3c(ccc4ccccc43)c2)cc1` the value was 1.1; for `CCN(CC)CC#CCOC(=O)C(O)(c1ccccc1)C1CCCCC1` (centres undefined) [Oxybutynin], 0.971; for `Nc1ccccc1NC(=O)c1ccc(CNC(=O)OCc2cccnc2)cc1` [Entinostat], 0.641 ± 0.022. For `COc1ccc(-c2nc(N3CCOCC3)c3sc(CN(C)c4ncc(C(=O)NO)cn4)cc3n2)cn1` [Fimepinostat] the value was 0.491 ± 0.025; for `Cc1ccc(NC(=O)c2ccc(CN3CCN(C)CC3)cc2)cc1Nc1nccc(-c2cccnc2)n1` [Imatinib, Imatinib Mesylate], 1.04 and 0.966.

Take `Cc1ccc(Cl)cc1N(CC(=O)Nc1c(F)cccc1F)S(C)(=O)=O`: the GFP- is 1.06. In the case of `Cn1c(=O)n(-c2ccc(C(C)(C)C#N)cc2)c2c3cc(-c4cnc5ccccc5c4)ccc3ncc21` [Dactolisib], the GFP- came to 0.74. In the case of `O=C1c2cccc(O)c2C(=O)c2c(O)cc(CO)cc21` [Aloe-emodin], the GFP- turned out to be 1.13. To `C#Cc1cccc(Nc2ncnc3cc(OC)c(OCCCCCCC(=O)NO)cc23)c1` belongs 1.01 ± 0.091; to `Cc1cc(CN2CCN(c3c(Br)cnc4[nH]c(-c5ccc(N6CCN(C)CC6)cc5)nc34)CC2)no1`, 0.664 ± 0.17; to `Cn1c(=O)cc(N2CCC[C@@H](N)C2)n(Cc2ccccc2C#N)c1=O` [Alogliptin], 0.943. To `COc1ccc2c(c1)c(CC(=O)N1CCOCC1)c(C)n2C(=O)c1ccc(Cl)cc1` belongs 1.15.

For the origin of these results see the supplement of paper PMC11060735.
